Compound activity deposited in PubChem BioAssay by National Center for Advancing Translational Sciences (NCATS).
DT40 TDP1 CPT = growth inhibition of DT40 Tdp1-/-;hTDP1 cells with camptothecin (screen for TDP1 inhibitors); chicken DT40 Tdp1-/-;hTDP1 cells + 20 nM CPT, ATP luminescence, 48 h; Potency, µM (top dose mostly 46.2 µM), without a hit: top-dose activity change, negative = growth inhibition, usual class: inhibitors; hit rate 12% among 420,000; note: potency is the fitted concentration of half-maximal effect; % is set by controls: 0 for no effect and ±100 for the full control effect; nearly all actives have a fitted effect of over 55% in size
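Cell growth measured by CellTiter-Glo luminescence after a minimum 48 h, 37 C compound exposure with 20 nM CPT in Tdp1-knockout DT40 cells stably expressing hTDP1, seeded 400/well; qHTS titration format.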
TDP1 cell noCPT = qHTS for Inhibitors of human tyrosyl-DNA phosphodiesterase 1 (TDP1): qHTS in cells in absence of CPT; hit rate 15% among 420,000; DT40 Tdp1-/- hTDP1 cells, no CPT, ATP luminescence, 48 h; Potency, µM (highest dose often 46.2 µM), inactives show at the highest dose activity change, negative = growth inhibition, actives largely listed as inhibitors; note: potency is the fitted concentration of half-maximal effect; % is set by controls: 0 for no effect and ±100 for the full control effect; nearly all actives have a fitted effect of over 55% in size
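Seeded 400 DT40-hTDP1 cells/well (vehicle DMSO, no 20 nM CPT); pinned compounds; ≥48 hr at 37 °C; CellTiter-Glo luminescence as viability measure.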
IL1B secr inh = blocks inflammasome-driven IL-1 beta release; hit rate 4.7% among 360,000; THP-1 LPS/ATP IL-1B secretion, AlphaLISA, 16 h; active compounds read low; activity change, % at 57.5 µM; in the data active = activity change below about -50%; inconclusive = mostly about -30% to -49%; note: % is set by controls: 0 for no effect and ±100 for the full control effect
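THP-1 cells pretreated 1 hr with compounds (up to 57.5 uM final), then stimulated with LPS (250 ng/mL final) plus ATP (1.25 mM final); secreted IL-1B measured by AlphaLISA after 16 hr, decreased signal indicating inhibition.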
SW480 rereplic = inducers of DNA re-replication in SW480 colon cancer cells; Potency, µM (top dose mostly 46.1 µM), for the others: at the highest dose re-replication activation, most hits filed as activators; hit rate 1.8% among 340,000; SW480 DNA re-replication, Hoechst DNA content imaging, 48 h; note: potency is the fitted concentration of half-maximal effect; % of control where 0% means no effect; nearly all actives have a fitted effect of over 55% in size
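DNA re-replication was detected as more nuclei of elevated Hoechst intensity after 48 hr exposure to compound (23 nL pinned per well of 250 cells).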
MCF10A rerep = induces DNA re-replication in MCF 10a normal breast cells; hit rate 2.9% among 350,000; Potency, µM (doses to about 46.1 µM), for inactives: at the highest dose activity, positive = re-replication, actives largely listed as activators; MCF 10A DNA re-replication, Hoechst nuclear intensity, 48 h; AID 624296; note: potency is the fitted concentration of half-maximal effect; % of control where 0% means no effect; nearly all actives have a fitted effect of over 50% in size
BCR signal inh = chronic active BCR signaling inhibition; ABC-DLBCL IkBa-CBG/CBR reporter, luminescence ratio, 4 h; Potency, µM (titrated, usually from 46.1 µM), without a hit: at the top dose activity change, negative = inhibition, hits mostly inhibitors; hit rate 0.05% among 340,000; AID 493014; active = well fitted inhibition curve with a large enough effect in the signal ratio, with a control signal flat, not every such curve was filed as active; inconclusive = small, poorly fitted or top-dose-only effect, or effect the other way, or a change in a side signal; the % refers to the signal ratio;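 note: potency is the fitted concentration of half-maximal effect; plate controls were basal doxycycline-induced cells for no effect and cells given 10 µM MG132 for full effect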
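Cell line TMD8 (human ABC DLBCL), stably expressing tet-inducible CBG68-IkBa fusion and CBR; IMDM/0.5% FBS; cpd up to 46 uM; dox induction, 4 h, 37C/5% CO2; dual luminescence; green/red ratio; MG132 control.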
An asterisk follows results filed as active; ? = inconclusive; · = not tested or not shown; [ ] = dose if it differs, or a comment. Only some compounds are listed: those with a hit (about 19% of all), similar ones and a draw of the others. Unless noted, calls come from the whole dose curve; as a rule, active = well fitted curve in the direction sought with a large enough effect; inconclusive = small, poorly fitted or top-dose-only effect, or another doubt; inactive = no such curve, though single readings can be large; an effect the other way counts as inactive or inconclusive.

SMILES	DT40 TDP1 CPT	TDP1 cell noCPT	IL1B secr inh	SW480 rereplic	MCF10A rerep	BCR signal inh
CCN(CC)S(=O)(=O)c1cccc(C(=O)Nc2cc(C)on2)c1	3.5%	4.6%	14.2	-15.9%	1.8%	10.3%
C/C(N)=C(/C#N)C(=O)COC(=O)c1cccc(O)c1	-21.7%	-2.2%	-54.1*	0.3%[1.84 µM]	-31.1%	-17.1%
Nc1nc(CN2CCN(Cc3ccccc3)CC2)nc(Nc2ccc3c(c2)OCCO3)n1	-28.7%	-25.9%	12.1	-2.5%	-1.6%	0.8%
CCCCCc1ccc(CC(=O)N2CCOCC2)cc1	?	-1.2%	44.8	-72.2%	26.4%	17.4%
COc1ccc(O)cc1CN1CCN(c2ncc(Cc3ccccc3)cn2)CC1	23.1µM*	16.4µM*	-4.1	·	·	·
O=C(c1cc2ccccc2oc1=O)N(Cc1cccs1)C1CCS(=O)(=O)C1 (centres undefined)	-19.1%	-3.7%	-7.0	-5.7%	-1.5%	-2.9%
Cc1ccc(-n2sc3cc(F)ccc3c2=O)c(C)c1	2.91µM*	2.31µM*	-103.3*	·	·	·
CSc1oc(-c2cccs2)nc1S(=O)(=O)c1ccccc1	-14.1%	5.5%	14.6	-0.4%	-1.4%	5.8%
COc1cccc(OC)c1C(=O)NC(=S)Nc1ccc2oc(-c3ccncc3)nc2c1	25.9µM*	23.1µM*	21.0	5.3%	28.1%	0.4%
CCN=C1S/C(=C\c2ccc(Sc3ccc(Cl)cc3)o2)C(=O)N1CC	-21.7%	-18.3%	-26.5	?	?	-1.7%
COc1ccc(NC(=O)C(c2cccc3ccccc23)n2c(=O)c(-c3ccco3)nc3ccccc32)cc1 (centres undefined)	?	-29.6%	-6.2	·	·	·
O=c1[nH]c(NCc2ccco2)nnc1Cc1ccccc1Cl	6.51µM*	4.11µM*	-16.5	7.31µM*	?	·
O=C(Nc1ccc(-c2nc3ccccc3o2)c(O)c1)c1ccccc1	?	18.4µM*	·	·	·	32.5%
COc1ccc(/C([O-])=C(/C(=S)Nc2ccc(C)c(C)c2)n2c[n+](C)c3ccccc32)cc1OC	29.1µM*	?	5.1	-0.8%	11.5%	1.2%
Cc1ccc(OCc2n[nH]c(=S)n2Cc2ccccc2)cc1	-1.9%	-12.3%	19.4	-6.8%	-3.1%	13.8%
CCOC(=O)C1=C(NC(=S)NC(=O)c2ccccc2)c2ccccc2CC1(C)CC (centres undefined)	-93.1%	?	-56.3*	9.6%	13µM*	10.9%
Cc1cccc(NC(=S)NCC23C=CC(O2)C2C(=O)N(c4ccc(Cl)cc4)C(=O)C23)c1 (centres undefined)	?	20.6µM*	-5.1	?	?	-0.9%
Nc1cc(=O)[nH]c(SCC(=O)NNC(=O)Cc2ccccc2)n1	1.7%	16.2%	41.8	0.6%	2.4%	-5.5%
O=C(NCCc1ccc(Cl)cc1)c1cc(-c2ccccn2)nc2ccccc12	?	?	0.0	?	?	6.1%
COCCCNC(=S)N/N=C/c1ccccc1O	2.59µM*	0.581µM*	4.3	?	7.1%	?
CCN(CC(=O)Nc1c(F)cccc1F)C(=O)CSC(=S)N1CCCC1	-1.6%	-5.1%	16.2	-5.8%	-0.5%	-0.3%
Cc1csc(=O)n1CC(=O)Nc1ccc(Cl)c(Cl)c1	-28.7%	4.3%	-23.7	-8.0%	6.4%	-3.3%
CCCCC[C@@H](C)N1C[C@H](COCc2ccccc2)Oc2cc(N3CCC[C@@H]3COC)ccc2S1(=O)=O	?	14.6µM*	-1.8	·	·	·
Nc1nc(=O)n(C2CC(O)C(CO)O2)cc1Cl (centres undefined)	?	-25.8%	9.9	·	·	·
Cc1cc(C(=O)COC(=O)c2ccc(O)cc2O)c(C)n1-c1ccccc1	20.6µM*	20.6µM*	-80.9*	-5.2%	?	?
SMILES	DT40 TDP1 CPT	TDP1 cell noCPT	IL1B secr inh	SW480 rereplic	MCF10A rerep	BCR signal inh
Cc1cc(S(=O)(=O)Nc2cc3c(cc2N2CCOCC2)n(C)c(=O)c(=O)n3C)ccc1F	-15.4%	-26.5%	·	·	·	·
CC(C)Sc1ncnc2[nH]ncc12	-28.7%	?	-13.8	-4.5%	-1.9%	·
CN(C)c1ccc(C=C2c3ccccc3-c3ccccc32)cc1	?	22.4µM*	·	·	·	·
CC(C)OCCCN1C(=O)c2[nH]nc(-c3ccccc3O)c2C1c1ccc(OCc2ccccc2)cc1 (centres undefined)	14.6µM*	11.6µM*	·	·	·	·
CC(C)CCNC(=O)CN1C(=O)c2cccnc2Oc2ccccc21	-4.0%	-18.0%	·	·	·	·
COc1ccc(-c2c(C)oc3ccc(C)cc23)cc1	-29.2%	0.1%	24.9	13.3%	?	?
COc1ccc2nc(-c3ccccc3)cc(OC)c2c1	-10.7%	?	-79.8*	1.6%	?	-1.8%
CCOc1cc(/C=N/NC(=O)C(=O)NCc2ccc3c(c2)OCO3)ccc1OCC(=O)N1CCOCC1	-0.6%	13.4%	9.6	-0.2%	-0.1%	-1.3%
COc1ccc(NCC(=O)Nc2cccc(S(=O)(=O)N3CCCC3)c2)cc1Cl	?	13µM*	-11.7	2.4%	0.0%	-8.4%
CS(=O)(=O)c1ccc2nc(NC(=O)c3ccco3)sc2c1	?	?	39.8	-8.0%	1.3%	?
CCOc1ccc(CCN2C(=O)C(=O)N([C@@H](Cc3ccc(O)cc3)CN3CCC[C@H]3CN3C(=O)C(=O)NC[C@@H]3Cc3ccccc3)C[C@@H]2Cc2ccc(O)cc2)cc1	?	?	-51.9*	·	·	·
Cc1cc(/C=C2\C=Cc3ccccc32)ccc1N(C)C	?	-20.7%	·	·	·	·
O=S(=O)(NCc1ccc(Cl)cc1)c1ccc(N2CCCCS2(=O)=O)cc1	11.6µM*	8.2µM*	·	·	·	·
O=C(OC1CCN(c2ncc(C(F)(F)F)cc2Cl)CC1)c1cccc(C(F)(F)F)c1	-10.6%	-14.3%	-4.6	-4.9%	-181.0%[0.0737 µM]	1.1%
CCc1ccccc1Nc1nn2c(=O)c3ccc(C(=O)NCc4ccc(C)cc4)cc3nc2s1	?	8.2µM*	·	·	·	·
O=C(NC(=S)Nc1ccccc1N1CCOCC1)c1ccc(Br)cc1	?	-18.4%	-6.3	-8.4%	12.0%	0.7%
CN=C1S/C(=C\c2ccc(N3CCCC3)c(F)c2)C(=O)N1C	?	?	-28.0	13µM*	23.1µM*	-4.0%
Cc1ccc(NC(=S)NCC23C=CC(O2)C2C(=O)N(c4ccc(C)cc4)C(=O)C23)cc1 (centres undefined)	18.4µM*	?	4.6	?	?	?
NCCNc1ccc([N+](=O)[O-])c(Sc2nc3ccccc3[nH]2)c1	?	16.4µM*	-6.1	12.0%	-34.9%	-1.5%
